Screening data from PubChem.
Only some compounds are listed: those with a hit (about 10% of all), similar ones and a draw of the others.
G9a inh: qHTS Assay for Inhibitors of Histone Lysine Methyltransferase G9a. G9a H3K9 monomethylation, AlphaScreen, 2 h. 350,000 compounds, 8.8% hits. Potency, µM (top dose mostly 102 µM), inactives show at the highest dose activity, negative = inhibition, actives largely listed as inhibitors. Histone-lysine N-methyltransferase EHMT2 (Homo sapiens), Q96KQ7; note: potency is the fitted concentration of half-maximal effect; % is set by controls: 0 for no effect and ±100 for the full control effect; nearly all actives have a fitted effect of over 75% in size
Target sequence (Q96KQ7 913-1193 limits assumed): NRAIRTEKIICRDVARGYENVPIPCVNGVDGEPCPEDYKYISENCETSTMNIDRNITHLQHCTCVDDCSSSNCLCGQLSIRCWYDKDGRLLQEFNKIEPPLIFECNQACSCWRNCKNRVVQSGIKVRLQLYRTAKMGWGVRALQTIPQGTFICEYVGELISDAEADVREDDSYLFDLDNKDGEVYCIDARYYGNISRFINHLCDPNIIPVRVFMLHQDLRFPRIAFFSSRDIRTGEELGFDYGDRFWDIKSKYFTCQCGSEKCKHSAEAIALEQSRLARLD
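Signal arises when biotinylated H3K9 peptide, once monomethylated, bridges streptavidin donor and antibody-captured acceptor beads. Enzyme at 20 nM was preincubated 15 min with test compounds; peptide 500 nM and SAM 20 uM then reacted for 2 h.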
CtBP-E1A blk: qHTS Assay for Inhibitors of the CtBP/E1A Interaction. CtBP / adenovirus E1A interaction (AlphaScreen). AlphaScreen GST-E1A/His-CtBP binding, 1536-well; stronger effect = lower value. activity change, % (no concentration beside the values). 340,000 compounds, 0.49% hits. AID 651724, 2012; in the data active = activity change below about -65%; inconclusive = mostly about -30% to -63%; note: % is set by controls: 0 for no effect and ±100 for the full control effect
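Steps: dispense buffer (Tris pH 8.0, NaCl 300 mM, TCEP 1 mM, BSA, Tween 20); add 5X protein mix (GST-E1A, His-CtBP, 125 nM each); pin 23 nL compound; 2 h at 37 °C, dark; add 5X beads (50 ug/mL); 1 h; read.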
BAZ2B block: qHTS Assay for Inhibitors of BAZ2B; Potency, µM (titrated, usually from 114 µM), inactives show at the highest dose activity change, negative = inhibition, most hits filed as inhibitors; Bromodomain adjacent to zinc finger domain protein 2B (Homo sapiens), Q9UIF8; AlphaScreen BAZ2B-H3K14Ac peptide displacement; 360,000 compounds, 4.4% hits; AID 504333, 2011; note: potency is the fitted concentration of half-maximal effect; % is set by controls: 0 for no effect and ±100 for the full control effect; nearly all actives have a fitted effect of over 60% in size
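Complex of BAZ2B and biotin-H3K14Ac (50 nM apiece) forms over 30 min at RT, then faces library compounds up to 110 uM for another 30 min; AlphaScreen beads added, 20 min dark incubation, luminescence read.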
Six1-Eya2 inh: qHTS Assay for Inhibitors of the Six1/Eya2 Interaction. Homeobox protein SIX1 (Homo sapiens) + Protein phosphatase EYA2 (Homo sapiens), …. AlphaScreen GST-Six1/His-Eya2 binding, biochemical; stronger effect = lower value. activity change, % (no concentration beside the values). 360,000 compounds, 0.56% hits; in the data active = activity change below about -65%; inconclusive = mostly about -30% to -63%; note: % is set by controls: 0 for no effect and ±100 for the full control effect
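GST-Six1 + His-Eya2 (5X stock: 250/500 nM); Tris pH 8.0, 300 mM NaCl, 0.05% BSA, 0.02% Tween 20; GSH donor/Ni acceptor beads; 1 h 37 °C dark; AlphaScreen readout.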
JMJD2A Tudor inh: qHTS Assay for Inhibitors of JMJD2A-Tudor Domain; Lysine-specific demethylase 4A (Homo sapiens), O75164; AlphaScreen JMJD2A-Tudor / H3K4me3 peptide binding; Potency, µM (titrated, usually from 114 µM), for the others: at the highest dose activity change, negative = inhibition, usual class: inhibitors; 390,000 compounds, 4.4% hits; AID 504339, 2011; note: potency is the fitted concentration of half-maximal effect; % is set by controls: 0 for no effect and ±100 for the full control effect; nearly all actives have a fitted effect of over 50% in size
HP1b binding inh: HTS for Inhibitors of HP1-beta Chromodomain Interactions with Methylated Histone Tails. Potency, µM (top dose mostly 114 µM), inactives show top-dose activity change, negative = inhibition, most hits filed as inhibitors. Chromobox protein homolog 1 (Homo sapiens), P83916. AlphaScreen HP1-beta / biotin-H3K9me3 peptide binding. AID 540317, 2011. 390,000 compounds, 0.56% hits; note: potency is the fitted concentration of half-maximal effect; nearly all actives have a fitted effect of over 70% in size
Target sequence (P83916 whole entry, looked up): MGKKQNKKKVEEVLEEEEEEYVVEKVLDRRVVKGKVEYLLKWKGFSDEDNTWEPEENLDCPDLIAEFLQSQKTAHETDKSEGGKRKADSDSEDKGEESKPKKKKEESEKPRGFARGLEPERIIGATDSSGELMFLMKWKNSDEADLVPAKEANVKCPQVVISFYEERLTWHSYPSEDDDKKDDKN
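Compound inhibition of the preformed complex between 50 nM HP1-beta and 50 nM biotinylated H3K9me3 peptide was read by AlphaScreen. Buffer was PBS pH 7.4 with 0.01% Tween-20. Incubations ran 30 min at room temperature, with 10 ug/mL donor/acceptor beads.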
An asterisk follows results filed as active; [ ] = dose if it differs, or a comment. Unless noted, calls come from the whole dose curve; as a rule, active = well fitted inhibition curve with a large enough effect; inconclusive = small, poorly fitted or top-dose-only effect; inactive = no such curve, though single readings can be large or run the other way.

Cc1c(C(=O)N2CCC[C@H]2C(N)=O)oc2c(F)cccc12 was read as CtBP-E1A blk 12, BAZ2B block 1%, Six1-Eya2 inh 4, JMJD2A Tudor inh 5% and HP1b binding inh 35%.
CCCc1c(C)nc(N2CCN(c3ccccc3OC)CC2)[nH]c1=O was read as G9a inh -9%, CtBP-E1A blk 6, BAZ2B block 10%, Six1-Eya2 inh 8, JMJD2A Tudor inh -10% and HP1b binding inh 13%.
CC(C)(C)c1cc(-c2n[nH]c(=S)n2-c2ccccc2F)n[nH]1 was read as G9a inh inconclusive, CtBP-E1A blk 9, BAZ2B block -30%, Six1-Eya2 inh 4, JMJD2A Tudor inh 10µM* and HP1b binding inh 14%.
Screening C/C=C1/C(=O)C[C@@H]2[C@H]3CCC4=CC(=O)CC[C@]4(C)[C@@H]3CC[C@]12C returned G9a inh 38%[59 µM].
`CN(C(=O)CSc1nc(C2CCCC2)nc2c1c(=O)n(C)c(=O)n2C)c1ccccc1` gave G9a inh 2%[59 µM], BAZ2B block 24%, JMJD2A Tudor inh -10% and HP1b binding inh 42%[57 µM].
O=C(CCN1C(=O)C2CC=C(Cl)CC2C1=O)N1CCCCC1 (stereo not drawn) was read as G9a inh 11µM*, CtBP-E1A blk -1, BAZ2B block -8%, Six1-Eya2 inh 5, JMJD2A Tudor inh inconclusive and HP1b binding inh -1%.
`CCOc1ccc(OCC)c(NS(=O)(=O)c2c(C(=O)N3CCC(C)CC3)c(C)n(C)c2C)c1` gave G9a inh 17%[59 µM], BAZ2B block -31%, JMJD2A Tudor inh -13% and HP1b binding inh 24%.
`CC(C)Nc1nnc(SCC(=O)Nc2ccc3c(c2)C(=O)c2ccccc2C3=O)s1` gave G9a inh inconclusive, CtBP-E1A blk 4, BAZ2B block inconclusive, Six1-Eya2 inh -74*, JMJD2A Tudor inh inconclusive and HP1b binding inh 2%.
COc1cc(F)c(S(=O)(=O)N2CCN(S(=O)(=O)c3ccco3)CC2)c(F)c1 was read as JMJD2A Tudor inh -20%.
COc1cc(/C=C/C(=O)OC2CC3CCC2(C)C3(C)C)ccc1O (stereo not drawn) was read as G9a inh 21%[59 µM], CtBP-E1A blk -1, BAZ2B block -39%, Six1-Eya2 inh -3, JMJD2A Tudor inh -33% and HP1b binding inh -1%.
CN(C)N1C(=O)/C(=C/c2ccco2)SC1=Nc1ccccc1 was read as CtBP-E1A blk -22, Six1-Eya2 inh -18, JMJD2A Tudor inh -29% and HP1b binding inh -11%.
For COC(=O)c1c(NC(=O)c2nc3ccccc3s2)sc2c1CCN(C(C)=O)C2 the results were G9a inh -3%, CtBP-E1A blk -1, BAZ2B block 7%, Six1-Eya2 inh -6, JMJD2A Tudor inh -13% and HP1b binding inh 43%.
O=C(Cn1nc(Cc2ccncc2)c2ccccc2c1=O)Nc1cccc(C(F)(F)F)c1 was read as G9a inh -2%[59 µM], BAZ2B block -16%, JMJD2A Tudor inh -18% and HP1b binding inh 68%.
Screening COC(=O)C/C=C/[C@@H](C)[C@@H](/C=N/OC[C@H]1O[C@H](c2ccccc2)C=C[C@@H]1Oc1ccc(OC)cc1)NS(=O)(=O)c1ccc(C)cc1 returned G9a inh inconclusive and BAZ2B block -21%.
`OC(Cn1cnnc1)c1ccccc1` (stereo not drawn) gave G9a inh 35µM*, CtBP-E1A blk -1, BAZ2B block 25µM*, Six1-Eya2 inh 2, JMJD2A Tudor inh 6.3µM* and HP1b binding inh 22µM*.
Cc1c(C(=O)N(Cc2ccc(N(C)C)cc2)CC2CCCO2)oc2ccc(Cl)cc12 (stereo not drawn) was read as G9a inh 11µM*, BAZ2B block 10µM*, JMJD2A Tudor inh 13µM* and HP1b binding inh inconclusive.
